{"source": "PubChem BioAssay AID1508601", "about": "(ICCB-Longwood Screening Facility, Harvard Medical School, 2020)", "key": {"[1]": {"assay": "p53 stabilisation in HPV-positive human cells, imaging, p53-positive nuclei imaging, 24 h, 48 h (AID 1508601)", "conditions": "24/48 h"}, "[2]": {"target": "Cellular tumor antigen p53 (Homo sapiens) (UniProt P04637)", "sequence (P04637 whole entry, looked up)": "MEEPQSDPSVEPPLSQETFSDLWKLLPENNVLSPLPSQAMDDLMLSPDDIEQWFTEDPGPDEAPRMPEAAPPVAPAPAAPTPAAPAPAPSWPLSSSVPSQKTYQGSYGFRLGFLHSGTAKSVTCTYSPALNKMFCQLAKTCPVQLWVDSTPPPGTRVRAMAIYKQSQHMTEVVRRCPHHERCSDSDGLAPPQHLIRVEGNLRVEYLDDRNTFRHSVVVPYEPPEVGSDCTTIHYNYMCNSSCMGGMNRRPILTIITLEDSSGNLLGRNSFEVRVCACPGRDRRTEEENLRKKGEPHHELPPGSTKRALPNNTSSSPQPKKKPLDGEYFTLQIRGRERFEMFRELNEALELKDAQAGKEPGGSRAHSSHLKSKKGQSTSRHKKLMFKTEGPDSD", "assay": "p53 stabilisation in HPV-positive human cells, imaging, p53-positive nuclei imaging, 24 h, 48 h (AID 1508601)", "conditions": "24/48 h, stronger effect = higher value"}, "[3]": {"conditions": "measured here: cell number at 24 h, Library stock concentration: 10 mM"}, "[4]": {"conditions": "measured here: cell number at 48 h, Library stock concentration: 10 mM"}, "[5]": {"conditions": "Library stock concentration: 10 mM"}, "[6]": {"conditions": "measured here: p53 positive nuclei at 24 h, Library stock concentration: 10 mM"}, "[7]": {"conditions": "measured here: cell number at 24 h, Library stock concentration: 80 uM"}, "[8]": {"conditions": "measured here: cell number at 24 h, Library stock concentration: 400 uM"}, "[9]": {"conditions": "measured here: cell number at 24 h, Library stock concentration: 2 mM"}, "[10]": {"conditions": "measured here: cell number at 48 h, Library stock concentration: 80 uM"}, "[11]": {"conditions": "measured here: cell number at 48 h, Library stock concentration: 400 uM"}, "[12]": {"conditions": "measured here: cell number at 48 h, Library stock concentration: 2 mM"}, "[13]": {"conditions": "Library stock concentration: 80 uM"}, "[14]": {"conditions": "Library stock concentration: 400 uM"}, "[15]": {"conditions": "Library stock concentration: 2 mM"}, "[16]": {"conditions": "measured here: p53 positive nuclei at 24 h, Library stock concentration: 80 uM"}, "[17]": {"conditions": "measured here: p53 positive nuclei at 24 h, Library stock concentration: 400 uM"}, "[18]": {"conditions": "measured here: p53 positive nuclei at 24 h, Library stock concentration: 2 mM"}}, "note": "Hit rate of the full screen: of about 5,700 compounds, about 85 (1%) were called active. No stated cut-off is given here; in the data, active means p53-positive nuclei above about 36% (passing the limit was not always enough); inactive means the rest. Shown is part of a subset that was picked to be rich in actives. Peptide text beside a SMILES is read from it. * marks the point of attachment. Cbz = O=C(OCc1ccccc1)*", "data": [{"molecule": "CC(C)CC(C=O)NC(=O)C(CC(C)C)NC(=O)C(CC(C)C)NC(=O)OCc1ccccc1", "note": "(stereo not drawn) (Cbz-Leu-Leu-Leu-aldehyde; configuration not given here)", "values": [{"measurement": "nuclei count, normalised", "setting": "[1]; measured here: cell number at 24 h, Library stock concentration: 46 uM", "value": 112, "unit": "%"}, {"measurement": "nuclei count, normalised", "setting": "[1]; measured here: cell number at 24 h, Library stock concentration: 278 uM", "value": 112, "unit": "%"}, {"measurement": "nuclei count, normalised", "setting": "[1]; measured here: cell number at 24 h, Library stock concentration: 1.67 mM", "value": 62, "unit": "%"}, {"measurement": "nuclei count, normalised", "setting": "[1]; measured here: cell number at 24 h, Library stock concentration: 3.33 mM", "value": 46.1, "unit": "%"}, {"measurement": "nuclei count, normalised", "setting": "[1]; [3]", "value": 59.9, "unit": "%"}, {"measurement": "nuclei count, normalised", "setting": "[1]; measured here: cell number at 48 h, Library stock concentration: 46 uM", "value": 111, "unit": "%"}, {"measurement": "nuclei count, normalised", "setting": "[1]; measured here: cell number at 48 h, Library stock concentration: 278 uM", "value": 104, "unit": "%"}, {"measurement": "nuclei count, normalised", "setting": "[1]; measured here: cell number at 48 h, Library stock concentration: 1.67 mM", "value": 46.9, "unit": "%"}, {"measurement": "nuclei count, normalised", "setting": "[1]; measured here: cell number at 48 h, Library stock concentration: 3.33 mM", "value": 38.7, "unit": "%"}, {"measurement": "nuclei count, normalised", "setting": "[1]; [4]", "value": 46.7, "unit": "%"}, {"measurement": "p53-positive nuclei, normalised", "setting": "[2]; Library stock concentration: 46 uM", "value": "-0.152% (inactive)"}, {"measurement": "p53-positive nuclei, normalised", "setting": "[2]; Library stock concentration: 278 uM", "value": "0.0393% (inactive)"}, {"measurement": "p53-positive nuclei, normalised", "setting": "[2]; Library stock concentration: 1.67 mM", "value": "92% (active)"}, {"measurement": "p53-positive nuclei, normalised", "setting": "[2]; Library stock concentration: 3.33 mM", "value": "92% (active)"}, {"measurement": "p53-positive nuclei, normalised", "setting": "[2]; [5]", "value": "106% (active)"}, {"measurement": "p53-positive nuclei, normalised", "setting": "[2]; measured here: p53 positive nuclei at 24 h, Library stock concentration: 46 uM", "value": 0.0832, "unit": "%"}, {"measurement": "p53-positive nuclei, normalised", "setting": "[2]; measured here: p53 positive nuclei at 24 h, Library stock concentration: 278 uM", "value": -0.0262, "unit": "%"}, {"measurement": "p53-positive nuclei, normalised", "setting": "[2]; measured here: p53 positive nuclei at 24 h, Library stock concentration: 1.67 mM", "value": 44.6, "unit": "%"}, {"measurement": "p53-positive nuclei, normalised", "setting": "[2]; measured here: p53 positive nuclei at 24 h, Library stock concentration: 3.33 mM", "value": 87.5, "unit": "%"}, {"measurement": "p53-positive nuclei, normalised", "setting": "[2]; [6]", "value": 135, "unit": "%"}]}, {"molecule": "C=CC(=O)N1CCc2ccc(-n3c(=O)ccc4cnc5ccc(-c6cnn(C)c6)cc5c43)cc21", "values": [{"measurement": "nuclei count, normalised", "setting": "[1]; [7]", "value": 107, "unit": "%"}, {"measurement": "nuclei count, normalised", "setting": "[1]; [8]", "value": 102, "unit": "%"}, {"measurement": "nuclei count, normalised", "setting": "[1]; [9]", "value": 74.7, "unit": "%"}, {"measurement": "nuclei count, normalised", "setting": "[1]; [3]", "value": 48.5, "unit": "%"}, {"measurement": "nuclei count, normalised", "setting": "[1]; [10]", "value": 108, "unit": "%"}, {"measurement": "nuclei count, normalised", "setting": "[1]; [11]", "value": 102, "unit": "%"}, {"measurement": "nuclei count, normalised", "setting": "[1]; [12]", "value": 84.2, "unit": "%"}, {"measurement": "nuclei count, normalised", "setting": "[1]; [4]", "value": 37.4, "unit": "%"}, {"measurement": "p53-positive nuclei, normalised", "setting": "[2]; [13]", "value": "-0.0335% (inactive)"}, {"measurement": "p53-positive nuclei, normalised", "setting": "[2]; [14]", "value": "-0.203% (inactive)"}, {"measurement": "p53-positive nuclei, normalised", "setting": "[2]; [15]", "value": "-0.00288% (inactive)"}, {"measurement": "p53-positive nuclei, normalised", "setting": "[2]; [5]", "value": "0.846% (inactive)"}, {"measurement": "p53-positive nuclei, normalised", "setting": "[2]; [16]", "value": -0.0563, "unit": "%"}, {"measurement": "p53-positive nuclei, normalised", "setting": "[2]; [17]", "value": -0.129, "unit": "%"}, {"measurement": "p53-positive nuclei, normalised", "setting": "[2]; [18]", "value": -0.129, "unit": "%"}, {"measurement": "p53-positive nuclei, normalised", "setting": "[2]; [6]", "value": 0.0284, "unit": "%"}]}, {"molecule": "CS(=O)(=O)c1ccc(C(CC2CCCC2)C(=O)Nc2nccs2)cc1", "note": "(configuration not stated)", "values": [{"measurement": "nuclei count, normalised", "setting": "[1]; [7]", "value": 117, "unit": "%"}, {"measurement": "nuclei count, normalised", "setting": "[1]; [8]", "value": 108, "unit": "%"}, {"measurement": "nuclei count, normalised", "setting": "[1]; [9]", "value": 110, "unit": "%"}, {"measurement": "nuclei count, normalised", "setting": "[1]; [3]", "value": 109, "unit": "%"}, {"measurement": "nuclei count, normalised", "setting": "[1]; [10]", "value": 110, "unit": "%"}, {"measurement": "nuclei count, normalised", "setting": "[1]; [11]", "value": 104, "unit": "%"}, {"measurement": "nuclei count, normalised", "setting": "[1]; [12]", "value": 100, "unit": "%"}, {"measurement": "nuclei count, normalised", "setting": "[1]; [4]", "value": 106, "unit": "%"}, {"measurement": "p53-positive nuclei, normalised", "setting": "[2]; [13]", "value": "0.258% (inactive)"}, {"measurement": "p53-positive nuclei, normalised", "setting": "[2]; [14]", "value": "0.124% (inactive)"}, {"measurement": "p53-positive nuclei, normalised", "setting": "[2]; [15]", "value": "0.01% (inactive)"}, {"measurement": "p53-positive nuclei, normalised", "setting": "[2]; [5]", "value": "-0.00666% (inactive)"}, {"measurement": "p53-positive nuclei, normalised", "setting": "[2]; [16]", "value": -0.031, "unit": "%"}, {"measurement": "p53-positive nuclei, normalised", "setting": "[2]; [17]", "value": -0.122, "unit": "%"}, {"measurement": "p53-positive nuclei, normalised", "setting": "[2]; [18]", "value": 0.0254, "unit": "%"}, {"measurement": "p53-positive nuclei, normalised", "setting": "[2]; [6]", "value": -0.0737, "unit": "%"}]}]}
